The source of these data is PubChem BioAssay (EPA / NIEHS).

Read-out in assay [1]: Intercellular Adhesion Molecule 1 (ICAM1), ICAM1 (gene 3383)
Description: BSK_BE3C_ICAM1: BioMAP Diversity Plus: BE3C Assay for Intercellular Adhesion Molecule 1 (ICAM1) Biomarker Activity (AID 2284278).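 On outcome: cell-surface ICAM-1 protein level quantified by ELISA.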 Conditions: primary human bronchial epithelial cells. The essentials:
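hu bronchial epithelial primary cells, 24 h cpd exposure, ICAM-1 ELISA; gain-of-signal fit vs DMSO baseline.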

Read-out in assay [2]: Interferon-inducible T-cell alpha chemoattractant (ITAC), CXCL11 (gene 6373)
Description: BSK_BE3C_ITAC: BioMAP Diversity Plus: BE3C Assay for Interferon-inducible T-cell alpha chemoattractant (ITAC) Biomarker Activity (AID 2284279). The note with it: primary human bronchial epithelial cells. The method in brief:
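ELISA read-out of I-TAC after 24 h chemical dosing of human lung primary bronchial epithelial cells; gain-of-signal fit vs DMSO baseline. Parallel SRB total-protein staining (0.1% SRB, 10% TCA fixation, 560 nm) assessed cytotoxicity.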

Read-out in assay [3]: Interleukin-8 (IL8), CXCL8 (gene 3576)
Description: BSK_BE3C_IL8: BioMAP Diversity Plus: BE3C Assay for Interleukin-8 (IL8) Biomarker Activity (AID 2284280). Conditions: primary human bronchial epithelial cells. The method in brief: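 Measured at 24 h after treatment, IL-8 from human primary bronchial epithelial cells is determined by ELISA, and the response is modelled as increasing relative to DMSO negative control.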

Read-out in assay [4]: Epidermal growth factor receptor (EGFR), EGFR (gene 1956)
The experiment in a line: BSK_BE3C_EGFR: BioMAP Diversity Plus: BE3C Assay for Epidermal growth factor receptor (EGFR) Biomarker Activity (AID 2284281). The note with it: primary human bronchial epithelial cells. The essentials:
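Measured 24 h after dosing in primary human bronchial epithelial cultures, EGFR was read by ELISA; gain of signal over DMSO control defined activity.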

Read-out in assay [5]: KRT18 (gene 3875)
The experiment in a line: BSK_BE3C_Keratin818: BioMAP Diversity Plus: BE3C Assay for Keratin 818 Biomarker Activity (AID 2284282). Conditions: primary human bronchial epithelial cells. The essentials: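 In this multiplexed primary-cell system, bronchial epithelial cells were dosed and harvested at 24 h. Keratin 8/18 was determined by ELISA and analysed for increases over DMSO controls.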

Read-out in assay [6]: Matrix Metallopeptidase 9 (MMP9), MMP9 (gene 4318)
Description: BSK_BE3C_MMP9: BioMAP Diversity Plus: BE3C Assay for Matrix Metallopeptidase 9 (MMP9) Biomarker Activity (AID 2284283). Conditions: primary human bronchial epithelial cells. The method in brief:
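BE3C, human bronchial epithelial primary cells; 24 h post-dose; MMP-9 by ELISA; positive fit vs DMSO; SRB (0.1%, TCA-fixed, 560 nm) parallel cytotox.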

Read-out in assay [7]: Plasminogen activator inhibitor-1 (PAI1), SERPINE1 (gene 5054)
The experiment in a line: BSK_CASM3C_PAI1: BioMAP Diversity Plus: CASM3C Assay for Plasminogen activator inhibitor-1 (PAI1) Biomarker Activity (AID 2284284).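 Further: PAI-1 protein level measured by ELISA 24 h after dosing.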 The note with it: primary human coronary artery smooth muscle cells.

Read-out in assay [8]: Monocyte Chemoattractant Protein-1 (MCP1), CCL2 (gene 6347)
Description: BSK_hDFCGF_MCP1: BioMAP Diversity Plus: hDFCGF Assay for Monocyte Chemoattractant Protein-1 (MCP1) Biomarker Activity (AID 2284285). Conditions: primary human foreskin fibroblasts. The method in brief: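 MCP-1 ELISA readout was taken 24 hours after dosing primary human dermal fibroblasts in the hDFCGF system, with DMSO as baseline. Parallel sulforhodamine B staining of total protein tracked overt cytotoxicity.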

Read-out in assay [9]: Vascular cell adhesion molecule 1 (VCAM1), VCAM1 (gene 7412)
The experiment in a line: BSK_IMphg_VCAM1: BioMAP Diversity Plus: IMphg Assay for Vascular cell adhesion molecule 1 (VCAM1) Biomarker Activity (AID 2284286). Conditions: primary human endothelial cells with macrophages. The essentials: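 ELISA read-out of VCAM-1 on venular endothelial cell/macrophage co-cultures at 24 h post-treatment, with DMSO as baseline and positive-direction fitting. Parallel sulforhodamine B total-protein staining (560 nm) served as the overt cytotoxicity measure.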

Read-out in assay [10]: Intercellular Adhesion Molecule 1 (ICAM1), ICAM1 (gene 3383)
The experiment in a line: BSK_hDFCGF_ICAM1: BioMAP Diversity Plus: hDFCGF Assay for Intercellular Adhesion Molecule 1 (ICAM1) Biomarker Activity (AID 2284287). Conditions: primary human foreskin fibroblasts. The essentials: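 ICAM-1 ELISA readout 24 h after dosing, DMSO as baseline, in human dermal foreskin fibroblast cultures. Cytotoxicity checked in parallel wells by SRB staining (0.1% SRB, 10% TCA fixation, 560 nm).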

Values joined by “and” are separate entries in the source; they are usually repeats but may differ in a detail not shown here. Equal entries are not always repeated. Where a structure was tested more than once in an assay, its records may differ in their call. Active and inactive are the calls of the source. How the source made its calls: active means hit-call score of the fitted dose curve at least 0.9, where 1 is the maximum; inactive means score below 0.9.

For the compound `OCC(F)(F)C(F)(F)C(F)(F)C(F)(F)C(F)(F)C(F)(F)CO`, the outcome in [1], in [2], in assay [3], in assay [4], in [5] and in [6] was inactive. Moreover, the outcome in assay [7], in [8], in assay [9] and in assay [10] was inactive.

As to `O=C(Cl)C(F)(F)C(F)(F)C(F)(F)C(F)(F)C(F)(F)C(F)(F)F`, the result in [1], in assay [2], in [3], in assay [4], in assay [5] and in [6] was inactive. Moreover, the result in assay [7], in assay [8], in [9] and in [10] was inactive.

With `FC(F)(F)C(F)(F)C(F)(F)CC1CO1` (stereo not given), the result in assay [1], in assay [2], in assay [3], in assay [4], in [5] and in assay [6] was inactive. For the same compound, the result in assay [7], in assay [8], in [9] and in assay [10] was inactive.

On to `NC(=O)C(F)(F)C(F)(F)C(F)(F)C(F)(F)C(N)=O`, for which the outcome in [1], in [2], in assay [3], in assay [4], in assay [5] and in assay [6] was inactive. In addition, the outcome in [7], in assay [8], in [9] and in assay [10] was inactive. Also, the AC50 (in general, the concentration at which the activity in the assay is half-maximal) in assay [10] is 17.6 µM (active).

Regarding `CCN=C1C=CC(=C(c2ccc(N(CC)CC)cc2)c2ccc(N(CC)CC)cc2)c2ccccc21`, the AC50 is 3.19 µM (active) and 2.57 µM (active) in assay [1]; 2.7 µM (active) and 2.3 µM (active) in assay [2]; 4.21 µM (active) and 3.7 µM (active) in assay [3]; 1.61 µM (active) and 1.51 µM (active) in assay [5]; 1.07 µM (active) and 490 nM (active) in assay [6]; 5.67 µM (active) and 5.38 µM (active) in assay [7]. In addition, the AC50 in [8] was 1.63 µM (active) and 1.44 µM (active); in assay [10], 1.9 µM (active) and 1.77 µM (active). Further, the result in [4] was inactive.

On to `OCC(O)CC(F)(F)C(F)(F)C(F)(F)C(F)(F)F` (stereo not given), for which the result in assay [1], in [2], in [3], in assay [4], in [5] and in [6] was inactive. Also, the result in assay [7], in assay [8], in assay [9] and in assay [10] was inactive.

Turning to `NC(=O)C(F)(F)C(F)(F)C(F)(F)C(F)F`, the outcome in assay [1], in [2], in assay [3], in assay [4], in assay [5] and in [6] was inactive. The result in [7], in assay [8], in [9] and in assay [10] was inactive.

`NC(O)(C(F)(F)F)C(F)(F)F`: the outcome in [1], in assay [2], in assay [3], in assay [4], in assay [5] and in assay [6] was inactive. For the same compound, the outcome in assay [7], in assay [8], in assay [9] and in assay [10] was inactive.

Take `O=C(O)C(F)(F)C(F)(F)C(F)(F)OC(F)(F)F`: the result in assay [1], in assay [2], in assay [3], in assay [4], in assay [5] and in assay [6] was inactive. Moreover, the result in assay [7], in assay [8], in assay [9] and in assay [10] was inactive.

As for `O=C(O)C(F)(F)C(F)(F)C(F)(F)C(=O)O`, the outcome in assay [1], in [2], in assay [3], in [4], in assay [5] and in assay [6] was inactive. The outcome in [7], in assay [8], in assay [9] and in [10] was inactive.

In the case of `COC(F)(C(F)F)C(F)(F)F` (stereo not given), the result in [1], in [2], in assay [3], in assay [4], in [5] and in [6] was inactive. Besides, the result in assay [7], in assay [8], in assay [9] and in [10] was inactive.

Turning to `OCCCC(F)(F)C(F)(F)C(F)(F)C(F)(F)C(F)(F)C(F)(F)C(F)(F)C(F)(F)F`, the half-maximal activity concentration (AC50) in assay [1] is 47 µM (active) and 47.6 µM (active); in assay [2], 50.2 µM (active) and 51.8 µM (active); in assay [3], 11.4 µM (active) and 8.23 µM (active); in assay [4] it was 33 µM (active) and 21.3 µM (active); in assay [5] it was 39.6 µM (active) and 42.8 µM (active); in [6] it was 50 µM (active) and 48.2 µM (active). Moreover, the AC50 in assay [7] is 48.3 µM (active) and 45.4 µM (active); in [8], 7.74 µM (active) and 7.47 µM (active); in assay [9], 18 µM (active) and 17.8 µM (active); in assay [10] it was 15.3 µM (active) and 9.92 µM (active).

For `NC(=O)C(F)(F)C(F)(F)C(F)(F)C(F)(F)C(F)(F)C(F)(F)C(F)(F)F`, the result in assay [1], in assay [2], in [3], in assay [4], in assay [5] and in assay [6] was inactive. For the same compound, the result in assay [7], in [8], in assay [9] and in assay [10] was inactive.

`CO[Si](C)(CCC(F)(F)C(F)(F)C(F)(F)C(F)(F)C(F)(F)C(F)(F)F)OC`: the outcome in [1], in [2], in assay [3], in [4], in assay [5] and in assay [6] was inactive. Also, the outcome in assay [7], in assay [8], in assay [9] and in assay [10] was inactive.

Turning to `CCOC(=O)CC(=O)C(F)(F)C(F)(F)F`, the result in assay [1], in assay [2], in [3], in [4], in [5] and in [6] was inactive. Moreover, the outcome in assay [7], in [8], in [9] and in assay [10] was inactive.

`O=S(=O)(O)CCC(F)(F)C(F)(F)C(F)(F)C(F)(F)F`: the result in assay [1], in [2], in assay [3], in assay [4], in assay [5] and in assay [6] was inactive. For the same compound, the result in assay [7], in assay [8], in [9] and in assay [10] was inactive.

`O=C(F)C1(F)C(F)(F)C(F)(F)C(F)(F)C(F)(F)C1(F)F`: the result in assay [1], in [2], in [3], in assay [4], in assay [5] and in assay [6] was inactive. In addition, the result in [7], in assay [8], in assay [9] and in assay [10] was inactive.

On to `OCC(F)(F)C(F)(F)C(F)(F)C(F)(F)C(F)(F)C(F)(F)C(F)(F)C(F)(F)CO`, for which the AC50 in assay [1] is 44.7 µM (active) and 40.3 µM (active); in assay [2], 39.6 µM (active) and 31.6 µM (active); in assay [3] it was 19.7 µM (active) and 5.95 µM (active); in [4] it was 30 µM (active) and 25.2 µM (active); in assay [6] it was 34.8 µM (active) and 22.1 µM (active); in assay [8], 51 µM (active) and 42.3 µM (active). Also, the AC50 is 51.5 µM (active) and 54.6 µM (active) in assay [9]; 54.5 µM (active) and 46.2 µM (active) in [10]. Besides, the result in assay [5] and in [7] was inactive.

Take `NCC(F)(F)C(F)(F)C(F)(F)C(F)(F)C(F)(F)C(F)(F)F`: the result in [1], in assay [2], in assay [3], in assay [4], in assay [5] and in assay [6] was inactive. In addition, the result in [7], in [8], in assay [9] and in assay [10] was inactive.

On to `OC(O)C(F)(F)C(F)(F)F`, for which the outcome in assay [1], in assay [2], in [3], in assay [4], in [5] and in [6] was inactive. Further, the outcome in assay [7], in assay [8], in assay [9] and in [10] was inactive.

In the case of `OCC(F)(F)C(F)(F)C(F)(F)CO`, the result in assay [1], in [2], in assay [3], in [4], in [5] and in assay [6] was inactive. For the same compound, the outcome in assay [7], in assay [8], in [9] and in assay [10] was inactive.

Take `NC(=O)C(F)(F)C(F)(F)C(F)(F)F`: the outcome in assay [1], in [2], in [3], in assay [4], in [5] and in assay [6] was inactive. Further, the result in [7], in [8], in assay [9] and in [10] was inactive.

Turning to `CN(C(=O)C(F)(F)C(F)(F)C(F)(F)F)[Si](C)(C)C`, the result in assay [1], in assay [2], in assay [3], in [4], in assay [5] and in assay [6] was inactive. In addition, the result in [7], in assay [8], in assay [9] and in assay [10] was inactive.
